# A number with no mark means an inactive call. Records with an inconclusive call do not appear. Active and inactive are the calls of the source. The call rests on the fitted dose curve.
# Molecular target: 5-hydroxytryptamine receptor 2A (Homo sapiens) (UniProt P28223)
# Assay: 5-hydroxytryptamine receptor 2A (HTR2A) small molecule agonists, cell-based qHTS assay (AID 1963587); further: nearly all actives have a fitted effect of over 30% in size; further: potency means the concentration at half of the fitted maximal effect
# Settings: HTR2A-CHO cells, calcium flux fluorescence, agonist mode; series mostly up to 76.8 µM; activation: at the top concentration
# Outline: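 HTR2A-CHO cells, plated 18 h at 37 C/5% CO2, dye-loaded 1 h at 37 C; compounds in DMSO added by pin tool (agonist mode). Intracellular calcium flux read as kinetic fluorescence on FDSS over 2 min at 1 s intervals.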
# On the % scale 0 is the no-effect control and ±100 the full control effect.
# Chain of 5-hydroxytryptamine receptor 2A (Homo sapiens) (P28223 whole entry, looked up): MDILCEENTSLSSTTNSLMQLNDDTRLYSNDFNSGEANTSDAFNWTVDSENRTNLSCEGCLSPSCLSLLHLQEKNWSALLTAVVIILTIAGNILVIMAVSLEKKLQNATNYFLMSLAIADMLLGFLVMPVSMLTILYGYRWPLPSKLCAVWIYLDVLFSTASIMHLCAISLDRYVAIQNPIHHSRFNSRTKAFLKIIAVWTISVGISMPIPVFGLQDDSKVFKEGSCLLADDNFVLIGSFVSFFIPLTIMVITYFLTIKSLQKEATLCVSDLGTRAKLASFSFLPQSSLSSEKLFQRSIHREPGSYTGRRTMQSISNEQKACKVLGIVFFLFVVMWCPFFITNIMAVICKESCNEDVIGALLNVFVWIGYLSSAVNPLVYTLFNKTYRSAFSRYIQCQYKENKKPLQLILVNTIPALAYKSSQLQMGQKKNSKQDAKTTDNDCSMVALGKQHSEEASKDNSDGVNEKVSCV
SMILES,activation,Potency
CC(C)NCCCC1(C(N)=O)c2ccccc2-c2ccccc21,0.488% [at 35.6 µM],–
O=C(O)C[C@H](O)C[C@H](O)/C=C/c1c(C2CC2)nc2ccccc2c1-c1ccc(F)cc1,-5.4% [at 15.9 µM],–
O=P(O)(O)OCC(O)CO (stereo not given),-1.99% [at 35.6 µM],–
COC(=O)[C@H]1[C@H]2C[C@@H]3c4[nH]c5cc(OC)ccc5c4CCN3C[C@H]2C[C@@H](OC(=O)COc2ccc(OC)cc2)[C@@H]1OC,5.27% [at 35.6 µM],–
Cc1ccc2c(Cl)cc(Cl)c(O)c2n1,-1.23% [at 35.6 µM],–
CCC(=O)OC(=O)CC,-0.708%,–
C[N+]12CCC(CC1)C(OC(=O)C(O)(c1ccccc1)c1ccccc1)C2 (stereo not given),-0.0701% [at 35.6 µM],–
C[N+]1(CC2COC(c3ccccc3)(c3ccccc3)O2)CCCCC1 (stereo not given),-9.9% [at 15.9 µM],–
Cc1ncc(CO)c(C=O)c1O,-1.63% [at 35.6 µM],–
CC(C)c1ccc(C#N)cc1,-6.97%,–
CN(C)CCN1CCOCC1,17.5%,–
O=C(Nc1ccccc1)Nc1ccccc1,-3.46%,–
O=C(O)c1ccc[n+]([O-])c1,1.52% [at 35.6 µM],–
NC(Cc1ccc(Cl)cc1)C(=O)O (stereo not given),0.604% [at 0.292 µM],–
CCCCCCCCCCc1ccccc1,0.017%,–
CCOc1cc([N+](=O)[O-])c(OCC)cc1N1CCOCC1,-2.35%,–
CO[C@@H]1[C@H](OC(=O)/C=C/C=C/C=C/C=C/C(=O)O)CC[C@]2(CO2)[C@H]1[C@@]1(C)O[C@@H]1CC=C(C)C,2.47%,–
Cn1c(=O)[nH]c2ncn(C)c2c1=O,-1.85%,–
Nc1nc(Cl)nc2c1ncn2[C@@H]1O[C@H](CO)[C@@H](O)[C@@H]1F,-1.33% [at 35.6 µM],–
CC(C)(C)C1=CC(=O)C(C(C)(C)C)=CC1=O,–,3.79 µM (active)
Cc1c(C(=O)NCCO)[n+](=O)c2ccccc2n1[O-],1.03% [at 35.6 µM],–
C=CC(C)(CCC=C(C)C)OC(=O)C(C)C (stereo not given),2.29%,–
CN1Cc2cc(C(=O)N3CCC(C4CCNCC4)CC3)ccc2N[C@@H](CC(=O)O)C1=O,2.78% [at 35.6 µM],–
[O-][n+]1cccc(CO)c1,4.38% [at 35.6 µM],–
Cc1cc(C(=O)O)ccc1[N+](=O)[O-],-0.454%,–
O=S1(=O)c2cccc3cccc(c23)N1CCCN1CCN(c2ccc(F)cc2)CC1,-20% [at 35.6 µM],–

# Molecular target: Muscarinic acetylcholine receptor M1 (Homo sapiens) (UniProt P11229)
# Sequence (P11229 whole entry, looked up): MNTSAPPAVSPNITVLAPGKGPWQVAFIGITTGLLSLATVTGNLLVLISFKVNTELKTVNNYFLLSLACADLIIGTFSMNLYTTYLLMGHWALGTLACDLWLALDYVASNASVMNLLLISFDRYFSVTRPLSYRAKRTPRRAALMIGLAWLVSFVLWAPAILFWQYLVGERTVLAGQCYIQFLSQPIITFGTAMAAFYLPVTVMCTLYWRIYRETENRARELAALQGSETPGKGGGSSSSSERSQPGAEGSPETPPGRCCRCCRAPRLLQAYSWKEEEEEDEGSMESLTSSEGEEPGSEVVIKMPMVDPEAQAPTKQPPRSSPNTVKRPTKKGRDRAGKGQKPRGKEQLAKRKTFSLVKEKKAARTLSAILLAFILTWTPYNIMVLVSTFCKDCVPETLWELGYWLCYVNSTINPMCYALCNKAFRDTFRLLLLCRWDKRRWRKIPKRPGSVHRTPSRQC
# Assay: Cholinergic receptor muscarinic 1 (CHRM1) small molecule antagonists, cell-based qHTS assay (AID 1963588); further: nearly all actives have a fitted effect of over 40% in size; further: potency means the concentration at half of the fitted maximal effect
# Settings: CHRM1-CHO antagonist mode, calcium flux fluorescence; series mostly up to 61.5 µM; activity, negative = inhibition: at the top concentration
# Outline: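 CHRM1-CHO calcium-flux assay, antagonist mode. Cells were seeded 18 h, dye-loaded 1 h at 37 C and given compound for 5 min at RT, then acetylcholine was added at 50nM. FDSS fluorescence was read 3 min; 15 concentrations, three runs.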
SMILES,"activity, negative = inhibition",Potency
CC(C)=CCC[C@@](C)(O)[C@H]1CC=C(C)CC1,-5.78% [at 28.3 µM],–
O=C(O)C[C@H](O)C[C@H](O)/C=C/c1c(C2CC2)nc2ccccc2c1-c1ccc(F)cc1,7.39% [at 12.6 µM],–
O=P(O)(O)OCC(O)CO (stereo not given),20.5% [at 28.3 µM],–
COC(=O)[C@H]1[C@H]2C[C@@H]3c4[nH]c5cc(OC)ccc5c4CCN3C[C@H]2C[C@@H](OC(=O)COc2ccc(OC)cc2)[C@@H]1OC,-9.88% [at 28.3 µM],–
Cc1ccc2c(Cl)cc(Cl)c(O)c2n1,5.85% [at 28.3 µM],–
CCC(=O)OC(=O)CC,5.07%,–
O=C1c2ccccc2C(=O)N1CO,-16.8%,–
C[N+]12CCC(CC1)C(OC(=O)C(O)(c1ccccc1)c1ccccc1)C2 (stereo not given),–,0.0013 µM (active)
Cc1cccc([N+](=O)[O-])c1C(=O)O,5.07%,–
Cc1ncc(CO)c(C=O)c1O,12% [at 28.3 µM],–
CN(C)CCN1CCOCC1,-7.48%,–
CCOC(=O)[C@H](C)O,-13.8%,–
O=C(Nc1ccccc1)Nc1ccccc1,-5.99%,–
O=C(O)c1ccc[n+]([O-])c1,12.9% [at 28.3 µM],–
NC(Cc1ccc(Cl)cc1)C(=O)O (stereo not given),9.51% [at 0.232 µM],–
CCCCCCCCCCc1ccccc1,-13.4%,–
CCOc1cc([N+](=O)[O-])c(OCC)cc1N1CCOCC1,11.1%,–
CO[C@@H]1[C@H](OC(=O)/C=C/C=C/C=C/C=C/C(=O)O)CC[C@]2(CO2)[C@H]1[C@@]1(C)O[C@@H]1CC=C(C)C,8.7%,–
FC(F)(F)c1ccc(Cl)cc1Cl,-13.2%,–
O=C(CCC1CCN(Cc2ccccc2)CC1)c1ccc2c(c1)NCCCC2,–,3.26 µM (active)
Cn1c(=O)[nH]c2ncn(C)c2c1=O,-5.29%,–
Nc1nc(Cl)nc2c1ncn2[C@@H]1O[C@H](CO)[C@@H](O)[C@@H]1F,-24.5% [at 28.3 µM],–
CC(C)(C)C1=CC(=O)C(C(C)(C)C)=CC1=O,5.42% [at 28.3 µM],–
Cc1c(C(=O)NCCO)[n+](=O)c2ccccc2n1[O-],0.222% [at 28.3 µM],–
CN1Cc2cc(C(=O)N3CCC(C4CCNCC4)CC3)ccc2N[C@@H](CC(=O)O)C1=O,–,1.63 µM (active)
[O-][n+]1cccc(CO)c1,7.97% [at 28.3 µM],–
CC(C)=CCC/C(C)=C/C=N/O,8.37%,–
CC(=O)c1c(C)cc(C(C)(C)C)cc1C,-13.8%,–

# Molecular target: Muscarinic acetylcholine receptor M1 (Homo sapiens) (UniProt P11229)
# Assay: Cholinergic receptor muscarinic 1 (CHRM1) small molecule agonists, cell-based qHTS assay (AID 1963589); further: nearly all actives have a fitted effect of over 35% in size
# Settings: CHRM1-CHO cells, agonist mode, calcium flux fluorescence; series mostly up to 76.8 µM; activation: at the top concentration
# Outline: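 Stable CHRM1-CHO cells (human receptor) were incubated 18 h, dye-loaded for 1 h at 37 C and exposed to test compounds for agonist activity, with calcium-dependent fluorescence followed kinetically.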
row,SMILES,activation
1,CC(C)NCCCC1(C(N)=O)c2ccccc2-c2ccccc21,-0.192% [at 35.3 µM]
2,CC(C)=CCC[C@@](C)(O)[C@H]1CC=C(C)CC1,0.199% [at 35.3 µM]
3,O=C(O)C[C@H](O)C[C@H](O)/C=C/c1c(C2CC2)nc2ccccc2c1-c1ccc(F)cc1,-0.297% [at 15.8 µM]
4,O=P(O)(O)OCC(O)CO (stereo not given),-0.304% [at 35.3 µM]
5,COC(=O)[C@H]1[C@H]2C[C@@H]3c4[nH]c5cc(OC)ccc5c4CCN3C[C@H]2C[C@@H](OC(=O)COc2ccc(OC)cc2)[C@@H]1OC,-0.321% [at 35.3 µM]
6,Cc1ccc2c(Cl)cc(Cl)c(O)c2n1,0.0013% [at 35.3 µM]
7,CCC(=O)OC(=O)CC,0.303%
8,O=C1c2ccccc2C(=O)N1CO,0.325%
9,C[N+]12CCC(CC1)C(OC(=O)C(O)(c1ccccc1)c1ccccc1)C2 (stereo not given),-0.202% [at 35.3 µM]
10,C[N+]1(CC2COC(c3ccccc3)(c3ccccc3)O2)CCCCC1 (stereo not given),10.6% [at 15.8 µM]
11,Cc1ncc(CO)c(C=O)c1O,0.141% [at 35.3 µM]
12,CC(C)c1ccc(C#N)cc1,-0.077%
13,CN(C)CCN1CCOCC1,0.0652%
14,CCOC(=O)[C@H](C)O,-0.0233%
15,O=C(Nc1ccccc1)Nc1ccccc1,-0.135%
16,O=C(O)c1ccc[n+]([O-])c1,-0.0017% [at 35.3 µM]

row,SMILES,activation
1,CCOc1cc([N+](=O)[O-])c(OCC)cc1N1CCOCC1,-0.239%
2,CO[C@@H]1[C@H](OC(=O)/C=C/C=C/C=C/C=C/C(=O)O)CC[C@]2(CO2)[C@H]1[C@@]1(C)O[C@@H]1CC=C(C)C,0.605%
3,FC(F)(F)c1ccc(Cl)cc1Cl,3.04%
4,O=C(CCC1CCN(Cc2ccccc2)CC1)c1ccc2c(c1)NCCCC2,-0.121% [at 35.3 µM]
5,Cn1c(=O)[nH]c2ncn(C)c2c1=O,0.126%
6,Nc1nc(Cl)nc2c1ncn2[C@@H]1O[C@H](CO)[C@@H](O)[C@@H]1F,-0.0007% [at 35.3 µM]
7,CC(C)(C)C1=CC(=O)C(C(C)(C)C)=CC1=O,-0.0901% [at 35.3 µM]
8,Cc1c(C(=O)NCCO)[n+](=O)c2ccccc2n1[O-],-0.929% [at 35.3 µM]
9,C=CC(C)(CCC=C(C)C)OC(=O)C(C)C (stereo not given),-0.471%
10,CN1Cc2cc(C(=O)N3CCC(C4CCNCC4)CC3)ccc2N[C@@H](CC(=O)O)C1=O,-0.282% [at 35.3 µM]
11,[O-][n+]1cccc(CO)c1,-0.378% [at 35.3 µM]
12,Cc1cc(C(=O)O)ccc1[N+](=O)[O-],0.215%
13,CC(C)=CCC/C(C)=C/C=N/O,-0.299%
14,CC(=O)c1c(C)cc(C(C)(C)C)cc1C,0.114%
15,O=S1(=O)c2cccc3cccc(c23)N1CCCN1CCN(c2ccc(F)cc2)CC1,29.2% [at 35.3 µM]

# — PubChem BioAssay (Tox21)
